Measurements: the supplement of paper PMC11026393

System: H1299
Assay: difference in mean normalized H2B-mRuby nuclear fluorescence intensity relative to DMSO control (normalized intensity difference (DMSO = 0)); higher = stronger increase in transgene reporter fluorescence
Settings: 24 h
Procedure: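 Cancer cell lines stably expressing H2B-mRuby2 from a lentiviral PGK promoter were treated with each drug for 24 h and imaged on a Leica DMI8 (ex 541-551 / em 565-605 nm). Nuclei were segmented in CellProfiler. The value is the difference in mean per-nucleus normalized H2B-mRuby intensity versus DMSO-treated cells (about 3 repeats x 4 fields). Doxorubicin is itself fluorescent. Dasatinib is in nM.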

| SMILES | difference (concentration: 0.1) | difference (concentration: 0.5) | difference (concentration: 1) | difference (concentration: 5) | difference (concentration: 10) | difference (concentration: 25) | difference (concentration: 100) | difference (concentration: 500) |
| --- | --- | --- | --- | --- | --- | --- | --- | --- |
| Cc1sc2c(c1C)C(c1ccc(Cl)cc1)=N[C@@H](CC(=O)OC(C)(C)C)c1nnc(C)n1-2 (concentration unit: uM) | 0.176 | 0.367 | 0.441 | 0.532 | 0.625 | – | – | – |
| CN[C@@H]1C[C@H]2O[C@@](C)([C@@H]1OC)n1c3ccccc3c3c4c(c5c6ccccc6n2c5c31)C(=O)NC4 (concentration unit: nM) | – | – | – | -0.113 | -0.185 | -0.17 | 0.0873 | 0.138 |
